Measured values taken from PubChem BioAssay (NCATS).
Where “and” joins values, the source holds several entries; their conditions need not be identical. Equal entries are not always repeated. Results filed as inconclusive are left out. Entries that show only a call come without a potency. Values without a mark were called inactive. Calls of active or inactive are those of the source. Calls come from the whole dose curve; as a rule, active = well fitted curve in the direction sought with a large enough effect; inconclusive = small, poorly fitted or top-dose-only effect, or another doubt; inactive = no such curve, though single readings can be large; an effect the other way counts as inactive or inconclusive. Where a SMILES comes first, the peptide text is derived from it. Bridges are numbered along the chain shown (N, C = ends). [ ]: non-standard residue; d: D form. hArg = N=C(N)NCCCC[C@H](N)C(=O)O; Mpa = O=C(O)CCS

How the values were obtained:
[1] = biological target: Cytochrome P450 3A7 (Homo sapiens) (UniProt P24462); assay: Cytochrome P450 family 3 subfamily A member 7 (CYP3A7) small molecule antagonists: luciferase biochemical qHTS assay (AID 1963596); note: nearly all actives have a fitted effect of over 40% in size
In short: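 Recombinant CYP3A7 P450-Glo luminescent assay: enzyme-proluciferin substrate mix preincubated with compound 10 min at room temperature, reaction started with NADPH regeneration system for 1 h. Luciferin detected by luminescence; ketoconazole as positive control.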

[2] = Cellular viability qHTS for adrenocortical cancer (ACC) cell line SW-13 (AID 1963989); details: SW-13 ACC cells viability, CellTiter-Glo, 48 h; activity (max response): stronger effect = lower value; note: nearly all actives have a fitted effect of over 65% in size; note: potency is the fitted concentration of half-maximal effect;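 for activity (max response): cells grown in serum-free medium with ITS supplement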
In short: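 48 h treatment, SW-13 in ITS/DMEM serum-free; doses up to 46 uM; readout CellTiter-Glo luminescence; curve fit four-parameter logistic.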

[3] = Cellular viability qHTS for adrenocortical cancer (ACC) cell line NCI-H295R (AID 1963990); note: nearly all actives have a fitted effect of over 60% in size; note: potency is the fitted concentration of half-maximal effect
In short: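 Compound titrations (up to 46 uM final) are applied to NCI-H295R cultures for 48 h at 37C. Viable cell number is estimated by CellTiter-Glo signal, normalised to DMSO and doxorubicin controls.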

Chain of Cytochrome P450 3A7 (Homo sapiens) (P24462 whole entry, looked up): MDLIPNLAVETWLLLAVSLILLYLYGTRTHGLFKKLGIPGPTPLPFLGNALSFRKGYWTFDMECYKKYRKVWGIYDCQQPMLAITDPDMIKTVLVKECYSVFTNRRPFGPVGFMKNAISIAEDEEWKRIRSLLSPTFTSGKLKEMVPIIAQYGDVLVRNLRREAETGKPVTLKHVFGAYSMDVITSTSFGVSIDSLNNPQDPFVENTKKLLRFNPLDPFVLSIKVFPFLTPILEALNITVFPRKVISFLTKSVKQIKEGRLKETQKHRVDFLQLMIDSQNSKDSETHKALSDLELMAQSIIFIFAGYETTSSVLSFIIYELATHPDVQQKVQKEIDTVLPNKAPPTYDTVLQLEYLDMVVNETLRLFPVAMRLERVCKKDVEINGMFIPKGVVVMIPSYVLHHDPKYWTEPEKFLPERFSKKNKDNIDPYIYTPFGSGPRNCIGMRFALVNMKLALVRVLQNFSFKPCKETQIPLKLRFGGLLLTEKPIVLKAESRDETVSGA

| Compound | Potency [1] | activity (max response) [2] | Potency [3] | Potency [2] |
| --- | --- | --- | --- | --- |
| COc1ccccc1OCC1CNC(=O)O1 (stereo not drawn) | inactive | 12.9% | inactive |  |
| CC(=O)c1cc2ccccc2s1 | inactive | 15.3% | inactive |  |
| NC(=O)CC[C@@H]1NC(=O)[C@H](Cc2ccccc2)NC(=O)[C@H](Cc2ccc(O)cc2)NC(=O)CCSSC[C@@H](C(=O)N2CCC[C@H]2C(=O)N[C@@H](CCCN=C(N)N)C(=O)NCC(N)=O)NC(=O)[C@H](CC(N)=O)NC1=O | inactive | -1.25% | inactive |  |
| Cc1nc(N)nc(N)c1-c1ccc(Cl)c(Cl)c1 | inactive |  | 130 nM (active) | 231 nM (active) |
| C[C@@H]1CCN(C(=O)N2CCCC2)C[C@@H]1N(C)c1ncnc2[nH]ccc12 | inactive | 11.2% | inactive |  |
| Cc1nc([N+](=O)[O-])cn1-c1ccc([N+](=O)[O-])cc1 | inactive | -2.45% | inactive |  |
| CCOc1ccccc1C(N)=O | inactive | 2.11% | inactive |  |
| CC(N)CCCC(C)(C)O (stereo not drawn) | inactive | 18.8% | inactive |  |
| CCN1CC(CCN2CCOCC2)C(c2ccccc2)(c2ccccc2)C1=O (stereo not drawn) | inactive | 1.41% | inactive |  |
| CC1CC(OC(=O)C(O)c2ccccc2)CC(C)(C)N1C (stereo not drawn) | inactive | 2.77% | inactive |  |
| COc1ccc(-c2cc(C(F)F)nn2-c2ccc(S(N)(=O)=O)cc2)cc1F | inactive | -7.1% | inactive |  |
| CC(C)(C)NCC(O)COc1cccc2c1CCC(=O)N2 (stereo not drawn) | inactive | 3.97% | inactive |  |
| COC(=O)c1cc(Cl)ccc1NS(=O)(=O)C(F)(F)F | inactive | -0.552% | inactive |  |
| O=C1c2cccc3c2[C@H](CCC3)CN1[C@@H]1CN2CCC1CC2 | inactive | -4.45% | inactive |  |
| CN1CCC(N(Cc2cccs2)c2ccccc2)CC1 | inactive | 6.02% | inactive |  |
| CC(C)c1cc2c(cc1S(=O)(=O)O)[C@@]1(C)CCC[C@@](C)(C(=O)O)[C@@H]1CC2 | inactive | 15.8% | inactive |  |
| CCOC(CN1CCN(CC(C)C(=O)c2ccccc2)CC1)c1ccccc1 (stereo not drawn) | inactive | -8.86% | inactive |  |
| CN(C)C(=O)Nc1ccc(Cl)c(Cl)c1 | inactive | -2.09% | inactive |  |

| Compound | Potency [1] | activity (max response) [2] | Potency [3] | Potency [2] |
| --- | --- | --- | --- | --- |
| CCN(CC)CC(=O)Nc1c(C)cccc1C | inactive | 2.91% | inactive |  |
| Cc1ccc(C(=O)C(C)CN2CCCCC2)cc1 (stereo not drawn) | inactive | -5.23% | inactive |  |
| Clc1ccccc1-c1nc(-c2ccncc2)no1 | inactive | -7.1% | inactive |  |
| O=C(O)c1cn(C2CC2)c2cc(Cl)c(F)cc2c1=O | inactive | 13.4% | inactive |  |
| COc1cc2c3cc1Oc1cc(ccc1O)C[C@@H]1c4c(cc(OC)c(O)c4Oc4ccc(cc4)C[C@@H]3N(C)CC2)CC[N+]1(C)C | inactive | -1.9% | inactive |  |
| CC1c2ccccc2CN1NC(=O)c1ccc(Cl)c(S(N)(=O)=O)c1 (stereo not drawn) | inactive | -11.8% | inactive |  |
| CC(=O)OCC(=O)NCCCOc1cccc(CN2CCCCC2)c1 | inactive | 3.89% | inactive |  |
| CCCCCCCCCCCCCCCC(=O)OC(C)C | inactive | 6.75% | inactive |  |
| Cl/C(=C\n1cncn1)c1ccc(Cl)cc1Cl | inactive | 2.66% | inactive |  |
| COP(=O)(OC)OC(c1ccc(Cl)cc1)P(=O)(OC)OC (stereo not drawn) | inactive | -0.893% | inactive |  |
| Brc1ccccc1-c1ccccc1 | inactive | 7.98% | inactive |  |
| CCO/C([O-])=N/c1c[n+](N2CCOCC2)no1 | inactive | -2.98% | inactive |  |
| Cn1cc(S(C)=O)c(=O)c2ccc(F)cc21 (stereo not drawn) | inactive | 8.71% | inactive |  |
| Nc1ccn([C@@H]2O[C@H](CO)[C@@H](O)C2(F)F)c(=O)n1 | inactive | -35% and -42.2% | 2.06 µM (active) and 794 nM (active) |  |
| CC(CN(C)C)C(C)(O)Cc1ccc(Cl)cc1 (stereo not drawn) | inactive | 6.59% | inactive |  |
| Cc1ccc(C(C)C)c(O)c1 | inactive | 10.4% | inactive |  |
| CC(C)(Oc1ccc(Cl)cc1)C(=O)O | inactive | -3.02% | inactive |  |
| NC(=O)[C@@H]1CSSCCC(=O)N[C@@H](CCCCN=C(N)N)C(=O)NCC(=O)N[C@@H](CC(=O)O)C(=O)N[C@@H](Cc2c[nH]c3ccccc23)C(=O)N2CCC[C@H]2C(=O)N1 ([Mpa][hArg]GDWPC-NH2; disulfide 1-7) | inactive | 17.5% | inactive |  |
